Screening data from PubChem.
Hits are enriched below; roughly 19% of the tested compounds scored in any of these assays.
HT1080-NT tox = kills 2HG-producing HT-1080-NT fibrosarcoma cells; HT-1080-NT fibrosarcoma viability, CellTiter-Glo ATP luminescence, 48 h; 360,000 tested, 1.6% active; AID 686970; Potency, µM (highest dose often 46.1 µM), usual class: cytotoxic;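 further: NT is the 2HG producing partner of a matched IDH1 knockdown line; nearly all actives have a fitted effect of over 55% in size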
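HT-1080-NT; 750 cells/well; 5% FBS RPMI; 48 h compound, 37 degrees C; CellTiter-Glo luminescence; curve fitting and curve-class assignment.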
HT1080 IDH1KD tx = HT-1080 IDH1 knockdown cell toxicity (counter line). 360,000 tested, 2% active. Potency, µM (top dose mostly 46.1 µM), actives largely listed as cytotoxic. HT-1080 IDH1 knockdown viability, ATP luminescence, 48 h. AID 686971
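Using the IDH1-knockdown HT-1080 line run in the same batch and compound series as the NT line, viability after 48 h at 37 °C was determined by CellTiter-Glo luminescence and expressed as % activity.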
IL1B secr inh = inflammasome signaling inhibition, IL-1 beta readout. THP-1 LPS/ATP IL-1B secretion, AlphaLISA, 16 h; hits give low values. 360,000 tested, 4.7% active. AID 743279. activity change, % at 57.5 µM; in the data active means activity change below about -50%; inconclusive means mostly about -30% to -49%
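THP-1 cells pretreated 1 hr with compounds (up to 57.5 uM final), then stimulated with LPS (250 ng/mL final) plus ATP (1.25 mM final); secreted IL-1B measured by AlphaLISA after 16 hr, decreased signal indicating inhibition.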
TDP1 cell noCPT = qHTS for Inhibitors of human tyrosyl-DNA phosphodiesterase 1 (TDP1): qHTS in cells in absence of CPT. DT40 Tdp1-/- hTDP1 cells, no CPT, ATP luminescence, 48 h. Potency, µM (series often up to 46.2 µM), actives largely listed as inhibitors. 420,000 tested, 15% active; further: nearly all actives have a fitted effect of over 55% in size
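Growth kinetics read by CellTiter-Glo luminescence after ≥48 hr at 37 °C. Cells: DT40 Tdp1-/- stably carrying human TDP1, 400 per well, compound exposure in the absence of CPT (DMSO vehicle).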
TDP1 cell CPT = DT40-hTDP1 cell growth loss with CPT; chicken DT40 Tdp1-/-;hTDP1 cells + 20 nM CPT, ATP luminescence, 48 h; Potency, µM (top dose mostly 46.2 µM), usual class: inhibitors; AID 686979; 420,000 tested, 12% active; further: nearly all actives have a fitted effect of over 55% in size
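Chicken DT40 Tdp1-/- cells stably complemented with human TDP1 were seeded at 400 cells/well in medium containing 20 nM camptothecin, exposed to pin-transferred compounds, and grown at 37 °C for at least 48 hr. Viability was read as ATP luminescence.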
ELG1 repair inh = ELG1-dependent DNA repair inhibition. HEK293T ELG1-luciferase reporter, luminescence, 16 h; DNA damage induced by 5-fluorouridine. Potency, µM (titrated, usually from 46.1 µM), usual class: inhibitors. 330,000 tested, 2.3% active. AID 504467; further: nearly all actives have a fitted effect of over 55% in size
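Quantitative HTS, concentration-response format. 2,000 cells/well co-treated with 5-fluorouridine and compound, 16 hr in 5% CO2 at 37 °C; ONE-Glo luminescence read after 30 min.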
A number is an active result; – = inactive; ? = inconclusive; · = not tested or not shown. Unless noted, the call rests on the fitted dose curve; in most records, active means well fitted curve in the direction sought with a large enough effect; inconclusive means small, poorly fitted or top-dose-only effect, or another doubt; inactive means no such curve, though single readings can be large; an effect the other way counts as inactive or inconclusive.

SMILES	HT1080-NT tox	HT1080 IDH1KD tx	IL1B secr inh	TDP1 cell noCPT	TDP1 cell CPT	ELG1 repair inh
CCCN(CCC)C(=O)Cn1c(=O)n(CCCCCC(=O)NCc2ccc3c(c2)OCO3)c(=O)c2sccc21	·	·	·	–	?	·
Cc1ccc(-c2nc3ccccc3[nH]2)cc1NC(=O)/C=C/c1ccco1	?	?	?	16.4µM	?	?
CC1C(c2ccccc2)OCCN1C(=S)NC(=O)c1ccccc1 (stereo not given)	–	–	–	–	–	·
COc1ccc(CN2CCc3c(c(=O)n4ncc(C(=O)N5CCN(c6ccccc6OC)CC5)c4n3C)C2)cc1	·	·	·	12µM	16µM	·
O=C1C(Cl)=C(Nc2ccc3cn[nH]c3c2)C(=O)c2ccccc21	?	2.6µM	-99	2.1µM	1.6µM	?
CN(C)C(=O)CCc1ccc2c3c([nH]c2c1)[C@]1(C)[C@@H](C(=O)N2CCOCC2)C[C@H](CC(=O)NCCC2=CCCCC2)C(=O)N1CC3	–	–	–	–	–	–
O=C(CC1N=C2c3ccccc3N=C(SCc3ccc(Cl)cc3)N2C1=O)NCc1cccs1 (stereo not given)	·	·	·	–	–	·
C[C@]1(CC/C(=C/CO)CO)[C@H](CO)CC[C@@]23COC(=O)C2=CCC[C@@H]31	–	–	–	–	–	?
CN(C)c1ccc(CNC(=O)C2CCN(C(=O)c3ccc(-n4ccc5ccccc54)s3)CC2)cc1	·	·	·	21µM	21µM	·
CCOC(=O)C(=CNc1ccc(O)c(C(=O)OC)c1)C(=O)OCC	–	–	–	–	?	·
COc1cc(CNS(=O)(=O)c2ccc3c(c2)CC(C)N3C(C)=O)cc(OC)c1OC (stereo not given)	–	–	–	?	10µM	–
COc1ccccc1CNC(=O)c1oc2c(c1C)-c1nn(Cc3ccc(Cl)cc3)cc1CC2	·	·	·	21µM	16µM	·
COc1ccccc1CNC(=O)Cn1cccc1C(=O)c1ccccc1C	–	–	–	–	–	?
CSCCOC(=O)C1=C(C)NC(=O)CC1c1ccccc1Cl (stereo not given)	–	–	–	?	?	?
O=[N+]([O-])c1ccc(/C=N/n2cnc3ccccc32)s1	?	?	-74	3.7µM	3.7µM	?
O=C(Nc1ccc(O)cc1)c1ccccc1OCc1ccccc1	–	–	-71	?	?	?
COc1ccc(NC(C)C(=O)Nc2cc(C(F)(F)F)ccc2N2CCOCC2)c(OC)c1 (stereo not given)	–	–	–	23.1µM	?	–
COc1cc(O)ccc1CN1CCc2nnc(C(C)NC(=O)c3cc(F)ccc3F)n2CC1 (stereo not given)	·	·	·	–	–	·
CCOc1ccccc1-c1cncc(NC)n1	–	–	–	–	?	·
O=C(C1CC1)N1CCN(c2nc3c(Cl)cccc3s2)CC1	·	·	·	21µM	21µM	·
N#Cc1cccc(-c2nc3cnc(Oc4cccc(Cl)c4)nc3n(C3CC3)c2=O)c1	·	·	·	–	–	·
CC(C)(C)S(=O)N1Cc2cc(C(=O)NCc3ccc(Oc4ccccc4)cc3)nc(-c3cccc(-c4cc5ccccc5o4)c3)c2[C@H]1CCO (stereo not given in full)	18µM	18µM	-52	23µM	?	·
Cc1cccc(-n2c(C)cc(/C=N\NC(=O)c3ccco3)c2C)c1	–	–	–	?	?	?
CCc1nnc(SCc2nc(-c3ccccc3F)oc2C)c2cc3sccc3n12	·	·	·	?	–	·
COc1ccc(/C=C/C(=O)c2ccccc2)cc1Cn1nnc2ccccc21	?	?	-99	23µM	?	–
SMILES	HT1080-NT tox	HT1080 IDH1KD tx	IL1B secr inh	TDP1 cell noCPT	TDP1 cell CPT	ELG1 repair inh
C=Cn1ccnc1CC(O)c1ccc(OC)cc1 (stereo not given)	–	–	–	–	–	·
C=CCn1c(=NC(=O)c2cccc(N3C(=O)CCC3=O)c2)sc2cccc(OC)c21	–	–	-98.6	14.6µM	23.1µM	?
CC1CCc2nc(NC(=O)c3cc(C(C)(C)C)nn3C)sc2C1 (stereo not given)	–	–	–	–	–	?
O=C(CN1c2cccc3cccc(c23)S1(=O)=O)NCCc1ccccc1	–	–	–	–	–	?
CC1(Oc2ccc(Cl)cc2)CCN(Cc2ccc(OC(F)(F)F)cc2)C1 (stereo not given)	–	–	-81.0	–	?	·
COc1ccc(N2CCN(C(=O)c3ccc(F)cc3)CC2)c([N+](=O)[O-])c1	–	–	–	21µM	–	?
COc1ccc(CNC(=O)Cc2ccc(NC(=O)C3=C(C)OCCS3)cc2)cc1	?	5.8µM	–	2.1µM	2.3µM	?
COc1ccccc1CN1CCNC(=O)C1=O	·	·	·	–	–	·
Cc1ccccc1CSc1nnc2[nH]c(=O)cc(C)n12	·	·	·	–	–	·
O=C1CCCN1CCC12CC3CC(CC(C3)C1)C2	–	–	–	21µM	?	–
CCc1ccc(C2c3[nH]c4ccccc4c3CCN2C(=O)CN2CCN(CC)CC2)cc1 (stereo not given)	23.1µM	?	-72.3	25.9µM	?	–
N#Cc1ccccc1OCC(=O)N(C1CCCCC1)C1CCS(=O)(=O)C1 (stereo not given)	–	–	–	–	–	–
CCn1c(SCC(=O)Nc2cccc(OC)c2)nc2ccccc2c1=O	–	–	–	?	?	23µM
CC1CN(Cc2c(O)ccc3c2oc(=O)c2ccccc23)CC(C)O1 (stereo not given)	?	–	–	15µM	15µM	?
c1ccc(COc2ncnc3c2ncn3CCCN2CCN(c3ncccn3)CC2)cc1	–	–	–	?	?	·
CCOc1cc(C(=O)N(Cc2nc(-c3ccc(C)cc3)no2)C(C)C)cc(OCC)c1OCC	·	·	·	?	16.4µM	·
COc1ccc(CCN2C(=O)COc3ccccc3C2C(=O)NCc2ccccc2)cc1OC (stereo not given)	–	–	–	–	–	·
Cc1ccccc1CNc1nc(N(C)C)nc2c1cnn2C	·	·	·	?	–	·
COc1cc(OC)c2c(-c3cccc(-c4ccc(NC(C)=O)cc4)c3)cc(=O)oc2c1	0.52µM	0.92µM	–	5.8µM	4.1µM	?
O=C(NCCc1ccc(Cl)cc1)c1ccc2c(c1)N(Cc1ccc(F)cc1Cl)C(=O)CS2	·	·	·	6.5µM	?	·
O=C(NC(NC(=S)Nc1c(Cl)cccc1Cl)C(Cl)(Cl)Cl)c1cccc([N+](=O)[O-])c1 (stereo not given)	?	?	–	12µM	21µM	?
c1csc(CNc2ccnc(-c3ccoc3)n2)c1	·	·	·	–	?	·
